Common to all, as to settings: mRNA level, 48 h; actives raise or lower the signal
Read-out in assay [1]: Cyclin Dependent Kinase Inhibitor 1A (CDKN1A), CDKN1A (gene 1026)
The assay can be described thus: LTEA_HepaRG_CDKN1A: Life Technologies and Expression Analysis (LTEA) Assay for Cyclin Dependent Kinase Inhibitor 1A (CDKN1A) using HepaRG (AID 2283450). In a few lines:
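HepaRG, 48 h dosing, 8-pt half-log series from 100 uM top, 0.5% DMSO vehicle, duplicates. Readout: TaqMan qRT-PCR of CDKN1A transcript, housekeeping-normalized (ACTB, GAPDH, POLR2A). Up/down curve fit relative to DMSO.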

Read-out in assay [2]: Cyclin D1 (CCND1), CCND1 (gene 595)
Description: LTEA_HepaRG_CCND1: Life Technologies and Expression Analysis (LTEA) Assay for Cyclin D1 (CCND1) using HepaRG (AID 2283451).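 As to AC50: differentiated human HepaRG liver cells in serum-free induction medium; TaqMan qRT-PCR transcript level normalised to ACTB GAPDH and POLR2A housekeeping genes.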 In a few lines: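 qRT-PCR (Fluidigm 96.96 array) read-out of transcript level, housekeeping-normalized (ACTB/GAPDH/POLR2A). HepaRG cells, 48 h chemical exposure, 8-point half-log series from 100 uM, 0.5% DMSO vehicle; gain or loss relative to DMSO baseline.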

Read-out in assay [3]: catalase (CAT), CAT (gene 847)
Description: LTEA_HepaRG_CAT: Life Technologies and Expression Analysis (LTEA) Assay for catalase (CAT) using HepaRG (AID 2283452). In a few lines: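 Expression of CAT was quantified by TaqMan qRT-PCR with ACTB/GAPDH/POLR2A normalization after 48 h chemical exposure of HepaRG. Eight-point half-log series, top 100 uM, in 0.5% DMSO; gain or loss fitted against vehicle.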

Read-out in assay [4]: flavin-containing dimethylaniline monooxygenases 3 (FMO3), FMO3 (gene 2328)
Description: LTEA_HepaRG_FMO3: Life Technologies and Expression Analysis (LTEA) Assay for flavin-containing dimethylaniline monooxygenases 3 (FMO3) using HepaRG (AID 2283453).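 As to AC50: differentiated human HepaRG liver cells in serum-free induction medium.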 In a few lines:
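Eight-point concentration-response in serum-free HepaRG cultures (top 100 uM, 0.5% DMSO, 48 h). Read-out: FMO3 mRNA level normalized to three endogenous control genes, fitted bidirectionally versus vehicle.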

Read-out in assay [5]: Cytochrome P450 (CYP1A1), CYP1A1 (gene 1543)
The assay can be described thus: LTEA_HepaRG_CYP1A1: Life Technologies and Expression Analysis (LTEA) Assay for Cytochrome P450 (CYP1A1) using HepaRG (AID 2283454). In a few lines:
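qRT-PCR read-out: CYP1A1 transcript normalized to three housekeeping genes, fitted bidirectionally against 0.5% DMSO vehicle baseline. Human HepaRG cells, 48 h chemical exposure, 8-point half-log series topping at 100 uM.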

Read-out in assay [6]: CFLAR gene, CFLAR (gene 8837)
The assay can be described thus: LTEA_HepaRG_CFLAR: Life Technologies and Expression Analysis (LTEA) Assay for CFLAR gene using HepaRG (AID 2283455). In a few lines: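 Transcript level by qRT-PCR (normalized to ACTB, GAPDH and POLR2A) after 48 h chemical exposure of HepaRG cells, top concentration 100 uM with half-log steps, 0.5% DMSO vehicle, duplicates; fitted bidirectionally against DMSO baseline.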

Read-out in assay [7]: Forkhead box O1 (FOXO1), FOXO1 (gene 2308)
The assay can be described thus: LTEA_HepaRG_FOXO1: Life Technologies and Expression Analysis (LTEA) Assay for Forkhead box O1 (FOXO1) using HepaRG (AID 2283456). In a few lines: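 FOXO1 transcript quantified by qRT-PCR after 48 h chemical exposure (top 100 uM, half-log steps, 0.5% DMSO) of HepaRG cells, housekeeping-normalized (ACTB/GAPDH/POLR2A). Changes fitted in both directions relative to vehicle.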

Read-out in assay [8]: growth arrest and DNA damage 45 (GADD45A), GADD45A (gene 1647)
The assay can be described thus: LTEA_HepaRG_GADD45A: Life Technologies and Expression Analysis (LTEA) Assay for growth arrest and DNA damage 45 (GADD45A) using HepaRG (AID 2283458). In a few lines:
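HepaRG, 48 h exposure, 8 conc. (top 100 uM, half-log steps), 0.5% DMSO vehicle, duplicates. Read-out: qRT-PCR mRNA level, housekeeping-normalized (ACTB/GAPDH/POLR2A). Curves fit bidirectionally vs DMSO baseline.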

Read-out in assay [9]: Forkhead box O3 (FOXO3), FOXO3 (gene 2309)
The assay can be described thus: LTEA_HepaRG_FOXO3: Life Technologies and Expression Analysis (LTEA) Assay for Forkhead box O3 (FOXO3) using HepaRG (AID 2283459). In a few lines: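 FOXO3 transcript measured by qRT-PCR (normalized to ACTB, GAPDH, POLR2A) after 48 h exposure of HepaRG cells in serum-free induction medium. Duplicates, eight half-log concentrations up to 100 uM, 0.5% DMSO; gain or loss fitted against DMSO.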

Read-out in assay [10]: ABC Transporter (ABCB1), ABCB1 (gene 5243)
The assay can be described thus: LTEA_HepaRG_ABCB1: Life Technologies and Expression Analysis (LTEA) Assay for ABC Transporter (ABCB1) using HepaRG (AID 2283460). In a few lines:
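ABCB1 transcript level measured by TaqMan qRT-PCR against three housekeeping genes after 48 h chemical exposure of differentiated HepaRG cells. Top concentration 100 uM, half-log steps, eight points, 0.5% DMSO vehicle; bidirectional fit relative to DMSO.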

Read-out in assay [11]: ABC Transporter (ABCB11), ABCB11 (gene 8647)
The assay can be described thus: LTEA_HepaRG_ABCB11: Life Technologies and Expression Analysis (LTEA) Assay for ABC Transporter (ABCB11) using HepaRG (AID 2283463). In a few lines:
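ABCB11 transcript levels quantified by TaqMan qRT-PCR against three housekeeping genes after 48 h chemical exposure of HepaRG cultures. Concentrations up to 100 uM in half-log steps, 0.5% DMSO vehicle; both induction and suppression scored.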

Read-out in assay [12]: ABC Transporter (ABCC2), ABCC2 (gene 1244)
The assay can be described thus: LTEA_HepaRG_ABCC2: Life Technologies and Expression Analysis (LTEA) Assay for ABC Transporter (ABCC2) using HepaRG (AID 2283464). In a few lines: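 qRT-PCR (TaqMan, Fluidigm array) read-out of ABCC2 mRNA, normalized to three housekeeping genes. Differentiated HepaRG cells were treated 48 h in serum-free induction medium with 8-point half-log series from 100 uM in 0.5% DMSO; curves fitted bidirectionally relative to DMSO.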

Read-out in assay [13]: Broad substrate specificity ATP-binding cassette transporter ABCG2 (Homo sapiens) (UniProt Q9UNQ0)
Description: LTEA_HepaRG_ABCG2: Life Technologies and Expression Analysis (LTEA) Assay for ABC Transporter (ABCG2) using HepaRG (AID 2283465). In a few lines:
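ABCG2 transcript was quantified by TaqMan qRT-PCR against three housekeeping genes in HepaRG cells. Cells were treated in duplicate for 48 h across an 8-point half-log series up to 100 uM, with 0.5% DMSO vehicle. Gain or loss versus DMSO was fit.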

Read-out in assay [14]: ATP-citrate lyase (ACLY), ACLY (gene 47)
The assay can be described thus: LTEA_HepaRG_ACLY: Life Technologies and Expression Analysis (LTEA) Assay for ATP-citrate lyase (ACLY) using HepaRG (AID 2283466). In a few lines: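 ACLY mRNA quantified by qRT-PCR on Fluidigm arrays against three housekeeping genes, after 48 h chemical treatment of HepaRG cells (top concentration 100 uM, half-log steps, 0.5% DMSO vehicle). Up- or down-regulation fitted relative to DMSO.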

Read-out in assay [15]: Alkaline Phosphatase, Placental (ALPP) gene, ALPP (gene 250)
Description: LTEA_HepaRG_ALPP: Life Technologies and Expression Analysis (LTEA) Assay for Alkaline Phosphatase, Placental (ALPP) gene using HepaRG (AID 2283468).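 As to AC50: differentiated human HepaRG liver cells in serum-free induction medium.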 In a few lines:
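qRT-PCR readout of ALPP mRNA (Fluidigm TaqMan), normalized to ACTB/GAPDH/POLR2A, after 48 h chemical exposure of HepaRG cells; 8-point half-log series, top 100 uM, 0.5% DMSO vehicle. Bidirectional curve fit versus DMSO baseline.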

Read-out in assay [16]: Bcl-2 (BAD) gene, BAD (gene 572)
The assay can be described thus: LTEA_HepaRG_BAD: Life Technologies and Expression Analysis (LTEA) Assay for Bcl-2 (BAD) gene using HepaRG (AID 2283469). In a few lines:
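Read-out: qRT-PCR of BAD mRNA, normalized to three housekeeping genes. Human HepaRG cultures got 48 h chemical exposure in 0.5% DMSO, duplicate eight-point half-log series topping at 100 uM. Gain or loss of signal fitted versus DMSO vehicle.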

Read-out in assay [17]: ABC Transporter (ABCC3), ABCC3 (gene 8714)
Description: LTEA_HepaRG_ABCC3: Life Technologies and Expression Analysis (LTEA) Assay for ABC Transporter (ABCC3) using HepaRG (AID 2283462). In a few lines: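 qRT-PCR read-out of ABCC3 transcript, normalized to three housekeeping genes (ACTB, GAPDH, POLR2A), after 48 h chemical exposure of human HepaRG cells. Eight half-log concentrations, highest 100 uM, in 0.5% DMSO; gain or loss fitted relative to DMSO baseline.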

Read-out in assay [18]: Peroxisomal acyl-coenzyme A oxidase 1 (ACOX1) gene, ACOX1 (gene 51)
The assay can be described thus: LTEA_HepaRG_ACOX1: Life Technologies and Expression Analysis (LTEA) Assay for Peroxisomal acyl-coenzyme A oxidase 1 (ACOX1) gene using HepaRG (AID 2283467). In a few lines:
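ACOX1 transcript levels were quantified by TaqMan qRT-PCR against three housekeeping genes after 48 h chemical exposure of differentiated human HepaRG cells. Exposure used eight half-log steps topping at 100 uM, 0.5% DMSO vehicle, in duplicate. Bidirectional curve fits were made relative to DMSO.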

Read-out in assay [19]: growth arrest and DNA damage 45 (GADD45B), GADD45B (gene 4616)
The assay can be described thus: LTEA_HepaRG_GADD45B: Life Technologies and Expression Analysis (LTEA) Assay for growth arrest and DNA damage 45 (GADD45B) using HepaRG (AID 2283461). In a few lines: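 qRT-PCR read-out (Fluidigm TaqMan, housekeeping-normalized) of mRNA change in human HepaRG cells after 48 h chemical exposure; 8-point curve, top 100 uM, half-log steps, 0.5% DMSO vehicle; gain or loss fitted relative to DMSO baseline.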

Molecules are shown by their SMILES. The source made the active and inactive calls. The calls were made as follows: active = hit-call score of the fitted dose curve at least 0.9, where 1 is the maximum; inactive = score below 0.9.

Broad substrate specificity ATP-binding cassette transporter ABCG2 (Homo sapiens), sequence (Q9UNQ0 whole entry, looked up): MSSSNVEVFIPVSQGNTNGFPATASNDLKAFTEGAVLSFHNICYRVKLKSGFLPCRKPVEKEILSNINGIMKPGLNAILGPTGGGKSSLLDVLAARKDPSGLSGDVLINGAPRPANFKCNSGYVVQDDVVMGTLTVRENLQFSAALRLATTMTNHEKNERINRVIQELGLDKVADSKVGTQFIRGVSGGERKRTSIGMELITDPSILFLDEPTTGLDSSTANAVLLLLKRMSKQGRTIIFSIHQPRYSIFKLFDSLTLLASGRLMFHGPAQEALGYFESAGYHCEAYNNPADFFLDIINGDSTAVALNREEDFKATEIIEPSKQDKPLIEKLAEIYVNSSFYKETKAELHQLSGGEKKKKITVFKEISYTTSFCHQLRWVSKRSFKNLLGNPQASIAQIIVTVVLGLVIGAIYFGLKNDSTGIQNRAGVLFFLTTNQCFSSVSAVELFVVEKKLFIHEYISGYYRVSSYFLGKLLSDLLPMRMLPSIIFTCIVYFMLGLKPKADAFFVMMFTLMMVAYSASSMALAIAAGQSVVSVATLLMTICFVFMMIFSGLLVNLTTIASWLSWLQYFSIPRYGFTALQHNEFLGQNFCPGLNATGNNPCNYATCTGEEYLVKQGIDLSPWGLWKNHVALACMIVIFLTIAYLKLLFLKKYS

For orientation: AC50 means the midpoint of the concentration-response curve, whichever way the signal moves. Regarding `CCOC(=O)O[C@H](C)OC(=O)c1ccc2c(c1)cc(C(=O)NC1CCN(C(C)C)CC1)n2Cc1cc(-c2ccc(Cl)s2)on1`, the call in [1], in [2], in assay [3], in [4], in [6] and in assay [7] was inactive. Moreover, the compound was called inactive in assay [8], in assay [9], in [10], in assay [11], in assay [12] and in [13]. Further, the result in assay [14] and in [16] was inactive. In addition, the AC50 in assay [5] is 65.2 µM (active); in assay [15], 16.9 µM (active).

`Cc1occc1C(=O)Nc1ccc(C(=O)N2CCC(F)(F)/C(=C\C(=O)N3CCC(N4CCCCC4)CC3)c3ccccc32)cc1`: the outcome in assay [1], in assay [7], in [8], in assay [10], in [12] and in [13] was inactive. Also, in [16], the outcome was inactive. Besides, the concentration at half-maximal activity (AC50) was 39.9 µM (active) in assay [2]; 31.2 µM (active) in assay [3]; 44 µM (active) in assay [4]; 16.8 µM (active) in [5]; 31.2 µM (active) in assay [6]; 47 µM (active) in assay [17]. Moreover, the AC50 in assay [11] was 44.5 µM (active); in assay [14] it was 53.2 µM (active); in [18], 31.2 µM (active); in assay [15], 46.7 µM (active).

Consider `CC[C@@H]1C[C@H](N(Cc2cc(C(F)(F)F)cc(C(F)(F)F)c2)C(C)=O)c2cc(C(F)(F)F)ccc2N1C(=O)OC(C)C`, for which the result in [1], in assay [2], in assay [3], in assay [4], in [6] and in assay [7] was inactive. The call in assay [8], in assay [19], in [17], in assay [11], in assay [13] and in [14] was inactive. For the same compound, the call in [15] and in [16] was inactive. The concentration at half-maximal activity (AC50) in [5] was 16.7 µM (active); in [10] it was 0.429 µM (active); in assay [12], 0.737 µM (active).

Values taken from PubChem BioAssay (EPA / NIEHS).
